“And” between values parts separate entries of the source, which are not always exact repeats. Equal entries are not always repeated. Results filed as inconclusive are left out. Where a call stands in place of a potency, no number is given. The source made the active and inactive calls. Unless noted, calls follow the shape of the dose curve; as a rule, active = well fitted curve in the direction sought with a large enough effect; inconclusive = small, poorly fitted or top-dose-only effect, or another doubt; inactive = no such curve, though single readings can be large; an effect the other way counts as inactive or inconclusive.
Legend:
[1] = Cell Viability - LYMP2-020 (AID 986); also: nearly all actives have a fitted effect of over 55% in size
Method in brief: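 Human lymphoblastoid LYMP2-020 cells (2500/well) preincubated 5 h at 37 C, then treated 24 h at 37 C. Viability measured as intracellular ATP by CellTiter-Glo luminescence after 30 min at room temperature; AC50 from Hill fits.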

[2] = Cell Viability - LYMP2-022 (AID 987); also: nearly all actives have a fitted effect of over 55% in size
Method in brief: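 LYMP2-022 lymphoblastoid cells (2500/well, complete medium) were treated with compounds for 24 hours at 37 C; intracellular ATP was then read by CellTiter-Glo luminescence after 30 min at room temperature. AC50 values were derived from Hill-equation fits.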

[3] = Cell Viability - LYMP2-024 (AID 988); also: nearly all actives have a fitted effect of over 60% in size
Method in brief: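 Human lymphoblastoid LYMP2-024 cells (2500/well) rested 5 hr, then treated with compound for 24 hr at 37 C in complete medium. Viability was measured as intracellular ATP by CellTiter-Glo luminescence. AC50 values came from Hill-equation fits.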

[4] = Cell Viability - LYMP2-026 (AID 989); also: nearly all actives have a fitted effect of over 50% in size
Method in brief: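 Human lymphoblastoid LYMP2-026 cells, 2500/well, exposed to compound 24 h at 37 C in complete medium. Viability as intracellular ATP by CellTiter-Glo luminescence; AC50 from Hill fits of qHTS concentration-response.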

[5] = target: Alpha-galactosidase A (Homo sapiens) (UniProt P06280); assay: Counterscreen for Glucocerebrosidase Inhibitors: qHTS Assay for Human alpha-Galactosidase at pH 4.5 (AID 992)
Method in brief: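 Concentration-response curves (0.7 nM to 77 uM final) were modeled with the Hill equation to give AC50. Reactions: 2 nM enzyme, 80 uM fluorogenic alpha-galactoside, pH 4.5 citric acid buffer, 20 min, room temperature.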

[6] = Cell Viability - LYMP1-002 - Assay at 40 hr (AID 994); also: nearly all actives have a fitted effect of over 60% in size
Method in brief: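 LYMP1-002 human lymphoblastoid cells (2500/well, complete medium) were treated with compounds for 40 hr at 37 C. Intracellular ATP was measured by CellTiter-Glo luminescence, and AC50 values came from Hill-equation fits of concentration-response data; tetraoctylammonium bromide was the positive control.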

[7] = target: alpha-glucosidase (Oryza sativa, rice) (UniProt Q653V4); assay: Counterscreen for Glucocerebrosidase Inhibitors: qHTS Assay for Rice alpha-Glucosidase at pH 5.0 (AID 997)
Method in brief: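 Rice alpha-glucosidase (4 nM final) with 400 uM 4-methylumbelliferyl-alpha-D-glucopyranoside in citrate buffer pH 5.0, 20 min at room temperature, stopped at pH 10; fluorescence 365/440 nm, compounds 0.7 nM–77 uM, AC50 from Hill fits.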

[8] = Validation of Assay for Modulators of Lamin A Splicing (AID 1459; active = well fitted curve in the direction sought with a large enough effect in the signal ratio; the % refers to the signal ratio;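 also: cells exposed to compound for two days before reading; ratio rise marks activators and ratio drop marks inhibitors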)
Method in brief: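 Splicing correction is reported by an EGFP-containing lamin A minigene in stably transfected S3 HeLa cells, while DsRed2 controls for viability and nonspecific signal. Cells are exposed to compounds for 48 hrs before the GFP over RFP ratio is taken.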

[9] = target: DNA repair nuclease/redox regulator APEX1 (Homo sapiens) (UniProt P27695); assay: qHTS Validation Assay for Inhibitors of the Human Apurinic/apyrimidinic Endonuclease 1 (APE1) (AID 1705;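 also: TAMRA fluorescence gain over two minutes as APE1 cuts a quenched THF abasic duplex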)
Method in brief: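 Endonuclease activity of human APE1 is followed as dequenching when the enzyme incises a tetrahydrofuran abasic site in a short duplex labelled 5'-TAMRA/3'-BHQ-2 (50 nM final), after 15 min enzyme–compound preincubation at room temperature.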

[10] = Counterscreen for APE1 Inhibitors: Fluorescent Dye Displacement Validation Assay (AID 1707)
Method in brief: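 Assay buffer: Tris-HCl pH7.5 with 50mM NaCl, 2 mM MgCl2, 0.01% Tween-20. Dye 250 nM, duplex 50 nM final. Readout: decrease in ThO endpoint fluorescence, 480 nm excitation, 540 nm emission.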

[11] = target: Endonuclease 4 (Escherichia coli (strain K12)) (UniProt P0A6C1); assay: Counterscreen for APE1 Inhibitors: qHTS Validation Assay for Inhibitors of Endonuclease IV (AID 1708)
Method in brief: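 E. coli EndoIV at 2 nM final, preincubated 15 min at room temperature with compound, then 50 nM TAMRA/BHQ-2 THF abasic-site duplex added. Buffer: 50 mM Tris-HCl pH 7.5, 50 mM NaCl, 2 mM MgCl2, 1 mM DTT, 0.01% Tween-20. Kinetic fluorescence increase, third minus first read.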

[12] = qHTS for differential inhibitors of proliferation of Plasmodium falciparum line 7G8 (AID 1815);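 also: parasite growth measured after three days of incubation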; also: potency is read from the fitted curve at half-maximal effect
[13] = qHTS for differential inhibitors of proliferation of Plasmodium falciparum line GB4 (AID 1816); settings: Potency: Plasmodium falciparum GB4 proliferation inhibition;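 also: parasite growth measured after 72 h incubation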; also: potency is read from the fitted curve at half-maximal effect
[14] = qHTS for differential inhibitors of proliferation of Plasmodium falciparum line 3D7 (AID 1876); also: potency is read from the fitted curve at half-maximal effect
[15] = qHTS for differential inhibitors of proliferation of Plasmodium falciparum line D10 (AID 1877);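 also: parasites grown with compound for 72 h before DNA staining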; also: potency is read from the fitted curve at half-maximal effect
[16] = qHTS for differential inhibitors of proliferation of Plasmodium falciparum line Dd2 (AID 1882); settings: Potency: Plasmodium falciparum Dd2 proliferation inhibition; also: nearly all actives have a fitted effect of over 65% in size; also: potency is read from the fitted curve at half-maximal effect
Method in brief: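 Dd2-infected erythrocytes (0.3% parasitemia, 2.5% hematocrit final) incubated with compound 72 h at 37 C, 5% CO2; lysed with saponin/Triton buffer containing SYBR Green I, incubated overnight in the dark, then read by fluorescence (485/535 nm). Normalized to 0.29 uM artemisinin and DMSO.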

[17] = qHTS for differential inhibitors of proliferation of Plasmodium falciparum line W2 (AID 1883); settings: Potency: Plasmodium falciparum W2 proliferation inhibition;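 also: parasites grown with compound for 72 h before lysis and staining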; also: potency is read from the fitted curve at half-maximal effect
[18] = qHTS for differential inhibitors of proliferation of Plasmodium falciparum line HB3 (AID 1886); settings: Potency: Plasmodium falciparum HB3 proliferation inhibition;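 also: parasites grown with compound for 72 h before SYBR Green readout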; also: potency is read from the fitted curve at half-maximal effect
[19] = qHTS Assay for Lipid Storage Modulators (AID 1519; calls by dose curve); settings: Drosophila S3 cells, BODIPY lipid droplet/cell ratio, laser cytometry, cells loaded with oleic acid
Method in brief: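 Cells seeded at 5,000 per well were treated with compounds over a concentration series and loaded with oleic acid (400 uM, as added). Lipid droplet fluorescence (488 nm excitation, 500-530 nm channel) was read by laser-scanning cytometry and normalized to 20 uM Triacsin C.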

[20] = qHTS Assay for Modulators of Human Peripheral Myelin Protein 22 (PMP22) Expression/Activity (AID 1967; active = well fitted curve in the direction sought with a large enough effect in the signal ratio; the % refers to the signal ratio)
Method in brief: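 Quantitative HTS in a mouse Schwann cell line expressing dual click beetle luciferases: Pmp22 promoter (green) and control EF-alpha promoter (red). After 24h treatment, corrected green/red signal ratio gave %Activity relative to untreated cells.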

[21] = measured here: cell count channel max response
[22] = measured here: lipid channel max response

Chain of Alpha-galactosidase A (Homo sapiens) (P06280 whole entry, looked up): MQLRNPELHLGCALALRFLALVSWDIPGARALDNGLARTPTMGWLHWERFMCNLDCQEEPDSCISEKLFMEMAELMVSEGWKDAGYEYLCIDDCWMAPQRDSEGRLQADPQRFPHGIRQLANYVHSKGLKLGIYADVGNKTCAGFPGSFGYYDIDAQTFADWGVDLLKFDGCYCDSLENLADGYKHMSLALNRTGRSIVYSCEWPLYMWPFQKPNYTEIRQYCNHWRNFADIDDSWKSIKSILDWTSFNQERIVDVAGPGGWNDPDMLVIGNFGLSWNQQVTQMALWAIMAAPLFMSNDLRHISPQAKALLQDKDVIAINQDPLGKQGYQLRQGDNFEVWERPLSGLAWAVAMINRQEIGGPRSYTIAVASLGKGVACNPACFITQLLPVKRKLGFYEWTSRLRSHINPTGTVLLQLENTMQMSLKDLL
Chain of DNA repair nuclease/redox regulator APEX1 (Homo sapiens) (P27695 whole entry, looked up): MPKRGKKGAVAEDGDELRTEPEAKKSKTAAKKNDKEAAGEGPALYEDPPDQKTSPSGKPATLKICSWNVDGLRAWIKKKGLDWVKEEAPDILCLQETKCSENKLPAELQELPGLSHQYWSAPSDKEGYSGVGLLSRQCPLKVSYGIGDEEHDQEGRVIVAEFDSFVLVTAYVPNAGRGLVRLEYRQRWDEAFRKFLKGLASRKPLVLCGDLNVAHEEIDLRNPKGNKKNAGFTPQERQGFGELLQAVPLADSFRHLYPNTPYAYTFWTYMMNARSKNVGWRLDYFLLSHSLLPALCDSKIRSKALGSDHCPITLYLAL

N[C@@H](Cc1c[nH]c2ccc(O)cc12)C(=O)O
outcome [1]: inactive | outcome [2]: inactive | outcome [3]: inactive | outcome [4]: inactive | outcome [5]: inactive | Potency [6]: inactive | outcome [7]: inactive | outcome [8]: inactive | Potency [9]: inactive | Potency [10]: inactive | Potency [11]: inactive | Potency [12]: inactive | Potency [13]: inactive | Potency [14]: inactive | Potency [15]: inactive | Potency [16]: inactive | Potency [17]: inactive | Potency [18]: inactive

CC(CCc1ccc(O)cc1)NCCc1ccc(O)c(O)c1 (stereo unspecified)
outcome [8]: inactive | Potency [9]: inactive | Potency [10]: inactive | Potency [11]: inactive | Potency [12]: 12.6 µM (active) | Potency [13]: 12.6 µM (active) | Potency [15]: 14.1 µM (active) | Potency [17]: 10 µM (active) | Potency [18]: 12.6 µM (active)

NC(CO)C(=O)NNCc1ccc(O)c(O)c1O (stereo unspecified)
outcome [8]: inactive | activity change, negative = inhibition ([19]; at 57.5 µM (top of the series)): 13.3% (inactive) | max response [19, 21]: 25.8% | max response [19, 22]: 46.4% | Potency [9]: inactive | Potency [10]: inactive | Potency [11]: inactive | Potency [13]: inactive | Potency [14]: inactive | Potency [15]: inactive | Potency [16]: inactive | Potency [18]: inactive

CC1COc2c(N3CCN(C)CC3)c(F)cc3c(=O)c(C(=O)O)cn1c23 (stereo unspecified)
outcome [8]: inactive | activity change, negative = inhibition ([19]; at 57.5 µM (top of the series)): 6.1% (inactive) and 7.75% (inactive) | max response [19, 21]: 10.5% and 11.1% | max response [19, 22]: 20.7% and 20.3% | Potency [9]: inactive | Potency [10]: inactive | Potency [11]: inactive | Potency [16]: inactive | Potency [17]: 14.1 µM (active) | Potency [20]: inactive

NCCc1cnc[nH]1
outcome [5]: inactive | outcome [7]: inactive | outcome [8]: inactive | Potency [9]: inactive | Potency [10]: inactive | Potency [11]: inactive | Potency [12]: inactive | Potency [13]: inactive | Potency [14]: inactive | Potency [15]: inactive | Potency [16]: inactive | Potency [17]: inactive | Potency [18]: inactive | Potency [20]: inactive

CN1CCC(=C2c3ccccc3C=Cc3ccccc32)CC1
outcome [5]: inactive | outcome [7]: inactive | activity change, negative = inhibition ([19]; at 25.7 µM (top of the series)): -4.01% (inactive) | activity change, negative = inhibition ([19]; at 57.5 µM (top of the series)): 0.516% (inactive) | max response [19, 21]: 4.35% and -11% | max response [19, 22]: -0.358% and -12.9% | Potency [9]: inactive | Potency [10]: inactive | Potency [11]: inactive | Potency [12]: 5.01 µM (active) | Potency [13]: 8.91 µM (active) | Potency [14]: 11.2 µM (active) | Potency [15]: 12.6 µM (active) | Potency [16]: 5.01 µM (active) | Potency [17]: 2.82 µM (active) | Potency [18]: 11.2 µM (active)

CN(C)CCCN1c2ccccc2CCc2ccc(Cl)cc21
outcome [5]: inactive | outcome [7]: inactive | activity change, negative = inhibition ([19]; at 25.7 µM (top of the series)): -2.54% (inactive) | activity change, negative = inhibition ([19]; at 57.5 µM (top of the series)): 1.94% (inactive) | max response [19, 21]: -4.06% and 0.0678% | max response [19, 22]: -5.65% and 2.74% | Potency [9]: inactive | Potency [10]: inactive | Potency [11]: inactive | Potency [12]: 5.01 µM (active) | Potency [13]: 5.01 µM (active) | Potency [14]: 10 µM (active) | Potency [15]: 11.2 µM (active) | Potency [16]: 7.94 µM (active) | Potency [17]: 5.01 µM (active) | Potency [18]: 10 µM (active)

Cn1cnc2c1c(=O)[nH]c(=O)n2C
outcome [5]: inactive | outcome [8]: inactive | activity change, negative = inhibition ([19]; at 25.7 µM (top of the series)): -1.11% (inactive) | activity change, negative = inhibition ([19]; at 57.5 µM (top of the series)): -1.44% (inactive) and 2.73% (inactive) | max response [19, 21]: -1.67% and 17.8% and 14.4% | max response [19, 22]: -0.915% and 15.2% and 17.5% | Potency [9]: inactive | Potency [10]: inactive | Potency [11]: inactive | Potency [12]: inactive | Potency [13]: inactive | Potency [14]: inactive | Potency [15]: inactive | Potency [16]: inactive | Potency [17]: inactive | Potency [18]: inactive

Reference: PubChem BioAssay (NCATS)
